Screening data from PubChem.
IL-1B inflam inh = blocks inflammasome-driven IL-1 beta release. THP-1 LPS/ATP IL-1B secretion, AlphaLISA, 16 h; active compounds read low. activity change, % at 57.5 µM. hit rate 4.7% among 360,000; in the data active = activity change below about -50%; inconclusive = mostly about -30% to -49%; note: % is set by controls: 0 for no effect and ±100 for the full control effect
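Secreted IL-1B measured by AlphaLISA bead assay after 16 h compound exposure of THP-1 cells; compounds (final up to 57.5 uM) added 1 h before LPS (250 ng/mL) and ATP (1.25 mM) stimulation; lower signal means less secretion.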
MCF10A rerep = DNA re-replication induction in MCF 10a cells; MCF 10A DNA re-replication, Hoechst nuclear intensity, 48 h; hit rate 2.9% among 350,000; Potency, µM (titrated, usually from 46.1 µM), inactives show at the highest dose activity, positive = re-replication, usual class: activators; note: potency is the fitted concentration of half-maximal effect; % of control where 0% means no effect; nearly all actives have a fitted effect of over 50% in size
SW480 rereplic = induces DNA re-replication in SW480 colon adenocarcinoma cells | SW480 DNA re-replication, Hoechst DNA content imaging, 48 h | Potency, µM (titrated, usually from 46.1 µM), for inactives: at the top dose re-replication activation, actives largely listed as activators | hit rate 1.8% among 340,000 | AID 624297; note: potency is the fitted concentration of half-maximal effect; % of control where 0% means no effect; nearly all actives have a fitted effect of over 55% in size
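Per well, 250 cells were exposed to pinned compound for 48 hr. Nuclear DNA was visualised with Hoechst (40 min, 37 C) and total object intensity recorded by fluorescence scanning.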
Chronic BCR inh = inhibitors of chronic active B-cell receptor signaling. hit rate 0.05% among 340,000. Potency, µM (titrated, usually from 46.1 µM), for inactives: top-dose activity change, negative = inhibition, hits mostly inhibitors. ABC-DLBCL IkBa-CBG/CBR reporter, luminescence ratio, 4 h. AID 493014; active = well fitted inhibition curve with a large enough effect in the signal ratio, with a control signal flat, not every such curve was filed as active; inconclusive = small, poorly fitted or top-dose-only effect, or effect the other way, or a change in a side signal; the % refers to the signal ratio;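 note: potency is the fitted concentration of half-maximal effect; plate controls were basal doxycycline-induced cells for no effect and cells given 10 µM MG132 for full effect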
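Doxycycline induced both beetle luciferases in TMD8 lymphoma cells; IKK-driven degradation limits the IkappaBalpha-fused green signal, while red luminescence normalises for cell number and nonspecific effects. Compounds tested up to 46 uM, 4 hrs.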
DT40 TDP1 CPT = growth inhibition of DT40 Tdp1-/-;hTDP1 cells with camptothecin (screen for TDP1 inhibitors) | chicken DT40 Tdp1-/-;hTDP1 cells + 20 nM CPT, ATP luminescence, 48 h | Potency, µM (highest dose often 46.2 µM), without a hit: at the highest dose activity change, negative = growth inhibition, usual class: inhibitors | hit rate 12% among 420,000; note: potency is the fitted concentration of half-maximal effect; % is set by controls: 0 for no effect and ±100 for the full control effect; nearly all actives have a fitted effect of over 55% in size
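Chicken DT40 Tdp1-/- cells stably complemented with human TDP1 were seeded at 400 cells/well in medium containing 20 nM camptothecin, exposed to pin-transferred compounds, and grown at 37 °C for at least 48 hr. Viability was read as ATP luminescence.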
DT40 TDP1 no CPT = qHTS for Inhibitors of human tyrosyl-DNA phosphodiesterase 1 (TDP1): qHTS in cells in absence of CPT. DT40 Tdp1-/- hTDP1 cells, no CPT, ATP luminescence, 48 h. Potency, µM (doses to about 46.2 µM), for the others: top-dose activity change, negative = growth inhibition, hits mostly inhibitors. hit rate 15% among 420,000. AID 686978, 2013; note: potency is the fitted concentration of half-maximal effect; % is set by controls: 0 for no effect and ±100 for the full control effect; nearly all actives have a fitted effect of over 55% in size
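Stably hTDP1-transfected Tdp1-null chicken DT40 cells were treated with library compounds minus camptothecin and grown for at least 48 hr at 37 °C, after which cellular ATP was quantified by luminescence.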
Starred values were filed as active, the others as inactive; ? = inconclusive; / = no result shown. This is a sample that favours compounds with a hit; in the whole collection about 19% have one here. Unless noted, calls come from the whole dose curve; as a rule, active = well fitted curve in the direction sought with a large enough effect; inconclusive = small, poorly fitted or top-dose-only effect, or another doubt; inactive = no such curve, though single readings can be large; an effect the other way counts as inactive or inconclusive.

SMILES | IL-1B inflam inh | MCF10A rerep | SW480 rereplic | Chronic BCR inh | DT40 TDP1 CPT | DT40 TDP1 no CPT
COC(=O)C1CCN(C(c2ccccc2Cl)c2sc3nc(-c4ccco4)nn3c2O)CC1 (centres undefined) | / | / | / | 5.2% | -27.6% | -9.6%
O=S(=O)(c1ccc(-c2cc(C(F)(F)F)on2)s1)N1CCN(c2cccc(Cl)c2)CC1 | / | / | / | / | -4.5% | -4.2%
O=C(Nc1nc(-c2ccc(F)cc2)cs1)c1cccnc1 | 8.0 | 2.8% | -2.0% | 11.8% | -16.2% | ?
Cc1ccc(/C(=N\O)c2oc3c(C)c4oc(=O)cc(C)c4cc3c2C)cc1 | -28.6 | ? | 28.4% | ? | 18.4µM* | 16.4µM*
COCC(C)n1c(C)cc(C(=O)CSc2nc(C)c(C)c(C)n2)c1C (centres undefined) | -12.8 | 2.9% | -4.1% | -1.1% | ? | 14.6µM*
CC(C)CCN(Cc1ccco1)S(=O)(=O)c1csc(C(N)=O)c1 | -12.8 | 6.2% | 1.0% | -9.0% | 18.4µM* | 23.1µM*
COc1ccc(CCNc2nc(-c3ccccn3)cs2)cc1OC | 7.8 | 7.8% | 19.5% | ? | 16.4µM* | 11.6µM*
Cn1c(=O)n(CCc2ccccc2)c(=O)c2c1nc1n2CCN1c1ccc(Cl)cc1 | / | / | / | / | -7.3% | -13.1%
O=C1c2sc3nc4c(c(=O)n3c2C(=O)N1c1ccccc1)CCC4 | ? | -4.7% | -5.6% | 6.3% | 4.11µM* | 6.51µM*
CC[C@H](C)C(=O)O[C@H]1CCC=C2C=C[C@H](C)[C@H](CC[C@@H]3C[C@H](O)CC(=O)O3)[C@H]21 | / | / | / | / | 18.8µM* | 13.3µM*
CC(=O)Nc1ccc(Nc2nnc(-c3ccc(C)c(S(N)(=O)=O)c3)c3ccccc23)cc1 | 7.2 | -21.2% | -5.8% | 5.7% | -12.6% | -0.4%
CC1(C(=O)NS(=O)(=O)c2cccc(Cl)c2)CCN1C(=O)C1CCCCC1 (centres undefined) | 37.6 | / | / | / | 8.9% | 7.2%
CN(C)c1ccc(/C=C/c2ccnc3ccccc23)cc1C=O | / | / | / | / | 15.8µM* | 10µM*
CC(C)c1c(O)ccc2c1CC[C@H]1C(C)(C)CCC[C@]21C | ? | ? | -3.8% | / | 13µM* | ?
COc1ccc(C)cc1NC(=O)Nc1cccc(C)c1 | 0.0 | -5.9% | -6.4% | 6.2% | -25.6% | -5.5%
O=C(Nc1ccc(/C=C/c2ccc(NC(=O)c3cc(S(=O)(=O)O)c4cccnc4c3O)cc2S(=O)(=O)O)c(S(=O)(=O)O)c1)c1cc(S(=O)(=O)O)c2cccnc2c1O | / | / | / | / | -22.6% | -21.8%
COc1cccc(NC(=O)C2CCN(S(=O)(=O)c3ccccc3)CC2)c1 | -17.7 | 12.0% | -3.6% | 1.5% | -14.0% | -9.8%
COc1ccc(-c2csc(N3CCN(c4cc(C)nc5ccccc45)CC3)n2)cc1OC | -100.7* | 23.5% | ? | ? | 14.6µM* | 14.6µM*
Cc1sc2nc(CN3CCOCC3)nc(NS(=O)(=O)c3cc(Cl)ccc3Cl)c2c1C | 46.2 | 7.6% | -4.7% | ? | -2.0% | 6.8%
CCOc1cc2c(cc1OCC)C(CC(=O)OC)N(C(=O)Nc1cc(OC)ccc1OC)CC2 (centres undefined) | / | / | / | / | 20.6µM* | 14.6µM*
CN(CCO)c1ccc(-c2nn(C)c(=O)c3ccccc23)cc1[N+](=O)[O-] | -15.9 | 5.7% | -22.8% | -12.9% | ? | 8.2µM*
CS(=O)(=O)Nc1cccc(-c2nc(NCc3ccccc3)c3ccccc3n2)c1 | / | / | / | / | ? | -27.5%
COc1oc(C(=O)NC2CCCCC2)c(-c2ccc(Cl)cc2)c1S(=O)(=O)c1ccccc1 | -57.7* | 26.8% | ? | / | ? | 20.6µM*
CCCCC1=CC2=CC(=O)C(C)(OC(=O)CC)C(=O)C2=CN1Cc1ccco1 (centres undefined) | 30.2 | -50.2% | ? | 6.1% | ? | -29.9%
